Inconclusive results are not listed. More than one record can exist for a structure, and the calls need not agree. Activity calls are given as the source filed them. Rule for the calls, unless noted: active = hit-call score of the fitted dose curve at least 0.9, where 1 is the maximum; inconclusive = response in the unintended direction; inactive = score below 0.9.
Columns and labels:
[1] = target: Glucocorticoid receptor (Homo sapiens) (UniProt P04150); test: NVS_NR_hGR: NovaScreen (NVS) Nuclear Receptor Binding Assay for human Glucocorticoid Receptor (GR) (AID 2283363);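 for AC50: activity is loss of specific radioligand binding signal relative to DMSO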
Sequence of Glucocorticoid receptor (Homo sapiens) (P04150 whole entry, looked up): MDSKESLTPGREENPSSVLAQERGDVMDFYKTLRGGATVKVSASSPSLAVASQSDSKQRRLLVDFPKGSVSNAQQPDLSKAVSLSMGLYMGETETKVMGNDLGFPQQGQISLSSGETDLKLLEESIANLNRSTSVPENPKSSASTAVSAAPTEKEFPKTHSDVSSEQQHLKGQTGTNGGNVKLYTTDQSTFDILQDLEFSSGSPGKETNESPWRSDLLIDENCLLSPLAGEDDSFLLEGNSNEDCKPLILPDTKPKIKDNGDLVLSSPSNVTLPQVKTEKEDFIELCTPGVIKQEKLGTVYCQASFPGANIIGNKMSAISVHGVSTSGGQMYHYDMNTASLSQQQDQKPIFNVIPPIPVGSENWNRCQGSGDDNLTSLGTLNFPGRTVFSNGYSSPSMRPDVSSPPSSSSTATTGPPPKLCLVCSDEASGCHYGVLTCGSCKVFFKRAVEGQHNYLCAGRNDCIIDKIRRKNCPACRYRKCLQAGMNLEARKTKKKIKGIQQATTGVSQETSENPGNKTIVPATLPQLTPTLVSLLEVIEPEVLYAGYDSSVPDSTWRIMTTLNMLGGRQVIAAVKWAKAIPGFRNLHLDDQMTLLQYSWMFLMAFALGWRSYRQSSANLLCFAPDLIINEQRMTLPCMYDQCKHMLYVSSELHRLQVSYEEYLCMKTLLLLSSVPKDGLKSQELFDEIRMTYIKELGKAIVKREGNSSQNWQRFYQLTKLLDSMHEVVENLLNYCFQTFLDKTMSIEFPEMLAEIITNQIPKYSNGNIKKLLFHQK
In short: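 Cell-free radioligand displacement assay on extracted human GR, read 16 h after dosing by filter-based scintillation counting. Screened in duplicate at 25 uM, then concentration series for actives; loss of signal versus DMSO baseline.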

[2] = target: Nuclear receptor subfamily 1 group I member 2 (Homo sapiens) (UniProt O75469); test: NVS_NR_hPXR: NovaScreen (NVS) Nuclear Receptor Binding Assay for human Pregnane X Receptor (PXR) (AID 2283365);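 note: a drop in FRET signal versus DMSO baseline means the compound binds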
In short: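 Human PXR protein, cell-free; compound added, incubated 2 h, TR-FRET read. Signal decrease vs DMSO = binding. Screened 25 uM duplicate, actives re-run as dilution series.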

[3] = target: Peroxisome proliferator-activated receptor gamma (Homo sapiens) (UniProt P37231); test: NVS_NR_hPPARg: NovaScreen (NVS) Nuclear Receptor Binding Assay for human Peroxisome Proliferator-activated Receptor gamma (PPARg) (AID 2283370)
Sequence of Peroxisome proliferator-activated receptor gamma (Homo sapiens) (P37231 whole entry, looked up): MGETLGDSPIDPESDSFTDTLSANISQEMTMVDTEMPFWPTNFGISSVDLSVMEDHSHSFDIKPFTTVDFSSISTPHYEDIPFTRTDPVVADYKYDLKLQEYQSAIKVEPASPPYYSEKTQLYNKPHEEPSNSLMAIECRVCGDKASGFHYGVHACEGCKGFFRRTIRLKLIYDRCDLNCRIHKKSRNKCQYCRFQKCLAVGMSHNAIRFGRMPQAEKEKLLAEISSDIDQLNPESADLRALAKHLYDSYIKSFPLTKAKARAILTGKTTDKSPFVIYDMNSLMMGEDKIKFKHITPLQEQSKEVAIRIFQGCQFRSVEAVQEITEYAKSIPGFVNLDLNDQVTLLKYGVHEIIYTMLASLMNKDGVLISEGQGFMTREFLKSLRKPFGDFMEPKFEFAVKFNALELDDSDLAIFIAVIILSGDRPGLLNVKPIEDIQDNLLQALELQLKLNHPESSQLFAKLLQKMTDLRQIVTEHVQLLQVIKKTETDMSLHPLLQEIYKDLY
In short: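 Chemicals were tested first in duplicate at 25 uM, then in concentration series if active. Binding to cell-free PPARg protein was measured by fluorescence polarization after 2 h, with loss of signal scored against DMSO.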

[4] = target: Estrogen receptor beta (Homo sapiens) (UniProt Q92731); test: OT_ER_ERbERb_1440: Odyssey Thera (OT) 24-hour HEK293T Protein-Complementation Assay for Estrogen Receptor-beta/-beta Homodimer (AID 2283380);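 note: scored as signal increase over DMSO baseline for both agonists and antagonists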
In short: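 HEK293T cells stably expressing ER beta LBD (aa 310-547) homodimer fragment-complementation reporter, dosed 24 h. Cells formaldehyde-fixed, Draq5-stained; gain in nuclear (agonist) or nuclear plus cytoplasmic (antagonist) fluorescence versus DMSO read by laser scanning cytometry.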

[5] = target: Estrogen receptor (Homo sapiens) (UniProt P03372); test: OT_ERa_GFPERaERE_0480: Odyssey Thera (OT) 8-hour HeLa Transcription Induction Assay for Estrogen Receptor (AID 2283381; active = hit-call score of the fitted dose curve at least 0.9, where 1 is the maximum; inactive = score below 0.9)
Sequence of Estrogen receptor (Homo sapiens) (P03372 whole entry, looked up): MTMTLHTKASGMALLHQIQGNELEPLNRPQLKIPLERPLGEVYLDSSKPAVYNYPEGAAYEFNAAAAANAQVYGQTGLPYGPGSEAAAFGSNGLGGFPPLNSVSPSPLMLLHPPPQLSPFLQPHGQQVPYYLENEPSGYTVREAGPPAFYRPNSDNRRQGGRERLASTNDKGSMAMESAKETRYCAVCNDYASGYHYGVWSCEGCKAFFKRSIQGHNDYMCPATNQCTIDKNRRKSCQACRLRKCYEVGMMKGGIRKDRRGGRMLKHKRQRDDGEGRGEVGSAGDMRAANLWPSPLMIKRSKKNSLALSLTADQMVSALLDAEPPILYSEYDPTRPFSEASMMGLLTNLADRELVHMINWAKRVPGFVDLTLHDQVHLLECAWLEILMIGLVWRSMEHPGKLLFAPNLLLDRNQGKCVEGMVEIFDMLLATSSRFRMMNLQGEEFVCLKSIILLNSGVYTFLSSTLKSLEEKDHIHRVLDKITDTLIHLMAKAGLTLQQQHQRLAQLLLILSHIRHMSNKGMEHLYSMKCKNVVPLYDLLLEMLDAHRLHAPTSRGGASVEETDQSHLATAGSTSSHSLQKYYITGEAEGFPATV
In short: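 HeLa cells expressing GFP reporter under estrogen response element, imaged 8 h after dosing. GFP induction quantified by high-content fluorescence microscopy image analysis; gain of signal fitted versus DMSO.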

[6] = target: Estrogen receptor (Homo sapiens) (UniProt P03372); test: OT_ERa_GFPERaERE_0120: Odyssey Thera (OT) 2-hour HeLa Transcription Induction Assay for Estrogen Receptor (AID 2283382)
In short: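 HeLa cells were dosed for 2 h, then GFP reporter induction was quantified by fluorescence microscopy with high-content image analysis. Gain of signal fitted against DMSO baseline.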

[7] = target: Retinoic acid receptor RXR-alpha (Homo sapiens) (UniProt P19793); test: OT_NURR1_NURR1RXRa_0480: Odyssey Thera (OT) 8-hour HEK293T Protein Complementation Assay for Nurr1/retinoid X receptor (RXR) (AID 2283385)
Sequence of Retinoic acid receptor RXR-alpha (Homo sapiens) (P19793 whole entry, looked up, the tested form may be a part): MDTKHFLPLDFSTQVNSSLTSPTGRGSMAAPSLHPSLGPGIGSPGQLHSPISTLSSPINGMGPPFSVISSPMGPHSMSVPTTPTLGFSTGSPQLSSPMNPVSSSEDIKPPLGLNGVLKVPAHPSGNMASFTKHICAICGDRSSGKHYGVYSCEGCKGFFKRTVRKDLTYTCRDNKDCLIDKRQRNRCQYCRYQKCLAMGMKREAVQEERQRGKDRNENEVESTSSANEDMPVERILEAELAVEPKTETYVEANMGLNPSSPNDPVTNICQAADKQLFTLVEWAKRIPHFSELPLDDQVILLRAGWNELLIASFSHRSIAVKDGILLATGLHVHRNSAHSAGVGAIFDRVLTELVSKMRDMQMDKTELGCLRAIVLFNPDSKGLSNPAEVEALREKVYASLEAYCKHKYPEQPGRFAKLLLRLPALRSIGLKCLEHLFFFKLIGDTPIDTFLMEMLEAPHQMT
In short: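 HEK293T cells expressing Nurr1 and RXRα fused to reporter fragments (protein-fragment complementation); fluorescence measured 8 h after dosing. Gain of signal fitted relative to DMSO.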

[8] = target: mouse Estrogen Receptor alpha (Era), Esr1 (gene 13982) (UniProt P19785); test: NVS_NR_mERa: NovaScreen (NVS) Nuclear Receptor Binding Assay for mouse Estrogen Receptor alpha (Era) (AID 2283378);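 note: hit means loss of bound radioligand signal relative to DMSO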
In short: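 Extracted mouse Era incubated with tritiated or iodinated radioligand plus test chemical, 18 h. Bound fraction separated on filters, counted by scintillation. DMSO = negative control/baseline; duplicate single-point at 25 uM, then concentration-response follow-up.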

[9] = target: human Peroxisome Proliferator-activated Receptor alpha (PPARa), PPARA (gene 5465) (UniProt Q07869); test: NVS_NR_hPPARa: NovaScreen (NVS) Nuclear Receptor Binding Assay for human Peroxisome Proliferator-activated Receptor alpha (PPARa) (AID 2283359);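 note: activity means loss of TR-FRET signal versus DMSO baseline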
In short: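 Cell-free TR-FRET binding assay with extracted PPARα protein, read 1 h after dosing. Primary screen in duplicate at 25 uM, with actives retested in concentration series. Loss of signal versus DMSO.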

[10] = target: Agonist Androgen Response Element (ARE), AR (gene 367) (UniProt P10275); test: OT_AR_ARELUC_AG_1440: Odyssey Thera (OT) 24-hour CHO-K1 Luciferase Assay for Agonist Androgen Response Element (ARE) (AID 2283379)
In short: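 CHO-K1 cells carrying an ARE-driven luciferase reporter were exposed to compounds for 24 h. Luminescence was then read after adding a D-luciferin/ATP mix, and activity was scored as a gain in signal over DMSO vehicle.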

PGR (gene 5241) = PGR (gene 5241) (UniProt P06401); test: NVS_NR_hPR: NovaScreen (NVS) Nuclear Receptor Binding Assay for human Progestron Receptor (PR) (AID 2283360);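 note: active means loss of bound radioligand signal versus DMSO baseline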
Sequence of PGR (gene 5241) (P06401 whole entry, looked up): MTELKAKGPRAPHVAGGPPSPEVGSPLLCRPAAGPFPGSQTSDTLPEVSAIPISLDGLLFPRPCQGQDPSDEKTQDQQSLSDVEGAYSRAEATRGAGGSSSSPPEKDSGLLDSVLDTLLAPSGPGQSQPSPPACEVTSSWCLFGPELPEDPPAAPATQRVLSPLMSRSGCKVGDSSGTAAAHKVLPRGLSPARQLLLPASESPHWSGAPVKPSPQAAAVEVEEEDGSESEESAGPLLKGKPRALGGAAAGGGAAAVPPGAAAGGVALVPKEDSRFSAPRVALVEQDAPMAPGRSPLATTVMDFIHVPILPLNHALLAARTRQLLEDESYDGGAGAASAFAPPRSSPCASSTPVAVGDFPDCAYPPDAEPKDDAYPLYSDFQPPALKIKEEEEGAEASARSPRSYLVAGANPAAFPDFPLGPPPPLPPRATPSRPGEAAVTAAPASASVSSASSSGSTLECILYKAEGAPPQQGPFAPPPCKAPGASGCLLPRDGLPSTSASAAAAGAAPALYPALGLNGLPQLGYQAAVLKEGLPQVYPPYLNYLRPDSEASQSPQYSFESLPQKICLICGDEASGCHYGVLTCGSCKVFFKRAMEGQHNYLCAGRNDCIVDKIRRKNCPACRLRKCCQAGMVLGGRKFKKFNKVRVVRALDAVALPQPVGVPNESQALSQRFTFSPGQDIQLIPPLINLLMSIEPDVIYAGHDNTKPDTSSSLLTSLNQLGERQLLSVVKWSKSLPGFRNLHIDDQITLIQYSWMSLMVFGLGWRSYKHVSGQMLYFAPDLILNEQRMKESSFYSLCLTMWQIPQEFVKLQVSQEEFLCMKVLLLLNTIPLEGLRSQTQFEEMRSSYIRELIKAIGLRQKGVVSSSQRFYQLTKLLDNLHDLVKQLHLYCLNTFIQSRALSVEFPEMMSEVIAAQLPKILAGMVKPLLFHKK
In short: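 T47D lysate; tritiated or iodinated radioligand; scintillation count at 18 h. DMSO = negative control/baseline. Primary: 25 uM, duplicate. Secondary: concentration series for actives.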

[11] = target: Bile acid receptor (Homo sapiens) (UniProt Q96RI1); test: OT_FXR_FXRSRC1_1440: Odyssey Thera (OT) 24-hour HEK293T Protein-Complementation Assay for Farnesoid X receptor/SRC-1 Co-activator (AID 2283384)
Sequence of Bile acid receptor (Homo sapiens) (Q96RI1 whole entry, looked up, the tested form may be a part): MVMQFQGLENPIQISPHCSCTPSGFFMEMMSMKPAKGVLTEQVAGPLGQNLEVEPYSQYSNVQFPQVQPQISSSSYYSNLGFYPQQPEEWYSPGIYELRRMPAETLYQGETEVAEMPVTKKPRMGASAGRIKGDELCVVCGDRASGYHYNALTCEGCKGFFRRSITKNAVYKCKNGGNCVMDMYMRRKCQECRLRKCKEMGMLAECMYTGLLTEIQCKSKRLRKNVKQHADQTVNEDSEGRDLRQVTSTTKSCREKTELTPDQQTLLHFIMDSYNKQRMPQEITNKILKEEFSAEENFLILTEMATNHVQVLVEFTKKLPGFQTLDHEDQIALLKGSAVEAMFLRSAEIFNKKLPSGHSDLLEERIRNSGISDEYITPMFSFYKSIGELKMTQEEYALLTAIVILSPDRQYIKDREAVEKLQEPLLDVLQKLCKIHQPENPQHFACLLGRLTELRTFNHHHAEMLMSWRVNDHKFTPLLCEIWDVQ
In short: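 HEK293T cells, 24 h after chemical dosing. FXR–SRC-1 coactivator interaction read as fluorescence from protein-fragment complementation of a split reporter. Gain of signal fitted against DMSO baseline.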

[12] = target: Retinoic acid receptor alpha (Homo sapiens) (UniProt P10276); test: NVS_NR_hRARa_Agonist: NovaScreen (NVS) Nuclear Receptor Binding Assay for human Retinoic Acid Alpha Receptor Agonism (RAR) (AID 2283361)
Sequence of Retinoic acid receptor alpha (Homo sapiens) (P10276 whole entry, looked up): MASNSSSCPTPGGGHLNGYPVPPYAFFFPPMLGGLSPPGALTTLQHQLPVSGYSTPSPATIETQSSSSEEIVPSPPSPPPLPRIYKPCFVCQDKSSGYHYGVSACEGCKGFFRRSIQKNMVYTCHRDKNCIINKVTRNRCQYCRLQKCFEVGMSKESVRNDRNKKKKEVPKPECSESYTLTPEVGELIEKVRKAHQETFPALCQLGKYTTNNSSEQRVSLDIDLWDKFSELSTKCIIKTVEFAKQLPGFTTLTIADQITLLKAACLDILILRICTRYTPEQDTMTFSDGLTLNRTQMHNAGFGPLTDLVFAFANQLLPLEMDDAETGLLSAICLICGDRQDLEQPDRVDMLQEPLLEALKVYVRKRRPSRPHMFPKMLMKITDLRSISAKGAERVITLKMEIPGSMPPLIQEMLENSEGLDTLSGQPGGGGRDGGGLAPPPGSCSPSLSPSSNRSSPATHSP
In short: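 Cell-free TR-FRET binding readout with extracted receptor protein, read 2 hours after dosing; gain-of-signal fitted relative to DMSO. Screened in duplicate at 25 uM, actives then run in concentration-response.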

[13] = target: human Thyroid Receptor Alpha (TRa), THRA (gene 7067) (UniProt P10827); test: NVS_NR_hTRa_Antagonist: NovaScreen (NVS) Nuclear Receptor Binding Assay for human Thyroid Receptor Alpha Antagonism (TRa) (AID 2283362);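 note: activity is loss of signal relative to DMSO baseline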
Sequence of human Thyroid Receptor Alpha (TRa), THRA (gene 7067) (P10827 whole entry, looked up): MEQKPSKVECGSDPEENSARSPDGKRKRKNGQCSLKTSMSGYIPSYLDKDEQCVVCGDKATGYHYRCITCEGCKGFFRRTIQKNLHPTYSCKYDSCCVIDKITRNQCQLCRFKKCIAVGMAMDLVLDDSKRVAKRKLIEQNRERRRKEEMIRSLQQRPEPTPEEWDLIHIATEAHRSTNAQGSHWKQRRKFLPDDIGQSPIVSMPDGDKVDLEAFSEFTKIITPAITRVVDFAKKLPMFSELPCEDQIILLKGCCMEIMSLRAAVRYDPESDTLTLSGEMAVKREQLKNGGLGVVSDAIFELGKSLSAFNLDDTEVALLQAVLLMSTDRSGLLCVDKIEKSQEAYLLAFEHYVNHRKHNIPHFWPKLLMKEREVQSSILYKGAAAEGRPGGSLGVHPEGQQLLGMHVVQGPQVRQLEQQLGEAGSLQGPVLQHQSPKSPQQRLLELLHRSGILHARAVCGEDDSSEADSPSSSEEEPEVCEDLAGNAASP
In short: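 Extracted protein, cell-free; 1 h incubation after dosing; AlphaLISA chemiluminescence binding readout. DMSO = baseline/neg ctrl; signal loss = activity. Primary: duplicate, 25 uM; secondary: conc. series on actives.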

[14] = target: rat Serotonin Transporter (SERT), Slc6a4 (gene 25553) (UniProt P31652); test: NVS_TR_rSERT: NovaScreen (NVS) Transporter Assay for rat Serotonin Transporter (SERT) (AID 2283375)
In short: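 Filtration-based radiodetection quantified loss of specific radioligand binding in rat forebrain membranes after 1 hour of chemical exposure, relative to DMSO. Chemicals were first tested in duplicate at 25 uM.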

[15] = target: human Norepinephrine Transporter (NET), SLC6A2 (gene 6530) (UniProt P23975); test: NVS_TR_hNET: NovaScreen (NVS) Transporter Assay for human Norepinephrine Transporter (NET) (AID 2283377);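 for AC50: displacement of radioligand from human NET seen as loss of scintillation signal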
In short: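 Cell-free radioligand binding using CHO-derived membrane protein expressing human NET, read by filter scintillation counting 1 h after dosing; loss of signal vs DMSO. Initial duplicate screen at 25 uM, actives retested in concentration series.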

Measured: AC50

CCOC(=O)/C=C\C(=O)OCC
inactive: [1]

CC(C)COC(=O)CC(C(=O)OCC(C)C)S(=O)(=O)O (configuration not stated)
active: [2] 25 µM
inactive: [3] | [4] | [5] | [6]

C/C=C/C=C/CCCCCCCO
inactive: [3] | [5] | [6] | [7]
active: [2] 25 µM

CO[Si](CCCS)(OC)OC
inactive: [1]

N#Cc1ccc(C2CCCc3cncn32)cc1 (configuration not stated)
inactive: [2] | [8]
active: [5] 18.2 µM | [6] 15.8 µM

C=C(C)C1CC=C(C)CC1 (configuration not stated)
inactive: [1] | [5] | [6] | [7]

CC1=NN(c2ccc(S(=O)(=O)O)cc2)C(=O)C1N=Nc1ccccc1 (configuration not stated)
active: [1] 12.8 µM
inactive: [3] | [5] | [6]

CCCCCCO
inactive: [9] | [5] | [6] | [7]

CCOC(=O)c1ccc(C)cc1
inactive: [2] | [3] | [4] | [5] | [6] | [7]

C=C1C[C@H]2[C@@H]3C=C(C)C4=CC(=O)CC[C@]4(C)[C@H]3CC[C@]2(C)[C@@]1(OC(C)=O)C(C)=O
active: [1] 0.00144 µM | [2] 4.1 µM | [8] 29.2 µM | [10] 7.9 nM | [7] 27.5 µM
inactive: [3] | [4] | [5] | [6]

Cc1cc(=O)[nH]c(=O)[nH]1
inactive: PGR (gene 5241)

CCCCCCOc1ccc(N)cc1
active: [11] 14.3 µM
inactive: [1] | [2] | [5] | [6] | [7]

CCCCCCCCCCCCc1ccc(O)cc1
inactive: [2] | [3] | [8]
active: [4] 0.981 µM | [5] 0.444 µM | [6] 0.612 µM

CCCCCC[C@@H](O)C/C=C\CCCCCCCC(=O)OCC(O)CO (some centres not stated)
inactive: [3] | [5] | [6] | [7]
active: [9] 15.5 µM

CCCCCCCCCC[N+](C)(CCCCCCCCCC)CCC[Si](OC)(OC)OC
inactive: [1] | [4]
active: [9] 8.29 µM | [12] 25 µM | [2] 4.21 µM | [5] 24.1 µM | [6] 81.9 µM | [7] 11.7 µM

CCCCC(=O)O
active: [1] 8.11 µM
inactive: [1] | [4] | [5] | [6]

CCCCCCCCCCCCCCCCCCOS(=O)(=O)O
inactive: [8] | [5] | [6] | [11]
active: [2] 5.5 µM | [4] 12.6 µM

CCCC(CC)c1ccccc1 (configuration not stated)
inactive: [9] | [1] | [4] | [5] | [6] | [7]

O=C(O)c1cc(O)c2ccccc2c1O
active: [13] 18.4 µM | [1] 9.52 µM | [2] 5.21 µM | [5] 18.1 µM | [6] 25.4 µM
inactive: [12] | [4] | [7]

CC(C)c1ccc(O)c(C(C)C)c1
inactive: [13] | [3] | [4] | [5] | [6] | [7]

COc1ccc(-c2coc3cc(O)cc(O)c3c2=O)cc1
active: [4] 2.61 µM | [5] 8.5 µM | [6] 12.4 µM
inactive: [2] | [8]

CCCCCCCOC(=O)c1ccc(O)cc1
active: [1] 7.77 µM | [3] 12.3 µM | [4] 5.06 µM | [5] 3.39 µM | [6] 3.08 µM
inactive: [9] | [8]

CCc1cccc(C)c1N
inactive: [2] | [3] | [10] | [5] | [6] | [7]

Cc1ccc([N+](=O)[O-])cc1N
not listed: [1] | [8] | [9] | [10] | [12] | [13]
inactive: all other assays above

CCC(C)c1ccccc1 (configuration not stated)
inactive: PGR (gene 5241)

CCCCC/C=C\C/C=C\CCCCCCCC(=O)O
inactive: [13] | [5] | [6] | [11] | [7]
active: [9] 13.1 µM | [2] 4.88 µM | [3] 6.85 µM | [8] 35.8 µM

O=S(=O)(O)c1ccc(N=Nc2c(O)ccc3ccccc23)cc1
active: [12] 31.9 µM | [13] 17.1 µM | [1] 17.2 µM | [3] 20.7 µM
inactive: [4] | [5] | [6] | [7]

CC/C=C\C/C=C\C/C=C\CCCCCCCC(=O)OC
active: [1] 8.39 µM | [15] 11.1 µM
inactive: PGR (gene 5241)

COC(=O)c1ccccc1C
inactive: [2] | [4] | [5] | [6]

CN(C)c1ccc2nc3ccc(=[N+](C)C)cc-3sc2c1
active: [12] 32.7 µM | [13] 7.57 µM | [4] 14.7 µM | [5] 40.6 µM | [6] 28.2 µM | [7] 26.3 µM

CC(C)c1cc(C(C)C)cc(C(C)C)c1
inactive: [2] | [3] | [4] | [5] | [6]

CC(CCC(=O)O)(c1ccc(O)cc1)c1ccc(O)cc1
inactive: [2] | [11] | [7]
active: [8] 6.23 µM | [4] 52.3 µM | [5] 47.1 µM | [6] 35.7 µM

CC(C)CCCCCOC(=O)CS
inactive: PGR (gene 5241)

Source: PubChem BioAssay (EPA / NIEHS)
